# Screens: PubChem, National Center for Advancing Translational Sciences (NCATS)
# Shown are actives, neighbours in structure and some others; about 21% of the full set was active somewhere.
# Shiga inhibitor – A qHTS for Small Molecule Inhibitors of Shiga Toxin. AID 2315, 2010. inhibition, % at 38.7 µM. Vero cells, Shiga toxin protein synthesis inhibition reporter. 290,000 tested, 9.2% active; in the data active means inhibition mostly above about 28%, no sharp cut-off; inactive means mostly below about 43%; further: 0% is about no effect
# Cycloheximide cs – Cycloheximide Counterscreen for Small Molecule Inhibitors of Shiga Toxin; cell reporter, cycloheximide protein synthesis inhibition counterscreen; max response, %; 300,000 tested, 12% active; AID 2314, 2010; in the data active means max response mostly above about 13%, no sharp cut-off; inactive means mostly below about 14%; further: read at 38.3 µM for the half of the compounds with a filed dose; 0% is about no effect
# HCV inh – qHTS Assay for Inhibitors of Hepatitis C Virus (HCV) | Huh7.5.1 HCVcc-Cre infection, luciferase reporter, 44 h | Potency, µM (titrated, usually from 41.8 µM), for the others: at the highest dose activity change, negative = inhibition, usual class: inhibitors | 340,000 tested, 3.4% active | AID 651820, 2012; further: potency means the concentration at half of the fitted maximal effect; on the % scale 0 is the no-effect control and ±100 the full control effect
#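 A cell-based infection assay in which seeded cells (1,000 per well) receive test compound after 4 h, are inoculated with HCVcc-Cre at approximately 0.5 moi, and are incubated 44 h before luminescence detection.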
# Pf growth 48h – Primary qHTS for delayed death inhibitors of the malarial parasite plastid, 48 hour incubation; Potency, µM (doses to about 28.7 µM), for inactives: top-dose activity change, negative = inhibition, hits mostly inhibitors; P. falciparum luciferase growth in erythrocytes, 48 h; 310,000 tested, 5.9% active; further: potency means the concentration at half of the fitted maximal effect; on the % scale 0 is the no-effect control and ±100 the full control effect
#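 Growth was read as firefly luciferase luminescence after a 48 h, 37 C, 5% CO2 exposure of compounds to reporter-bearing P. falciparum cultures (0.1% parasitemia, 2% hematocrit final) in Albumax-supplemented RPMI 1640.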
# Pf growth 96h – Primary qHTS for delayed death inhibitors of the malarial parasite plastid, 96 hour incubation | P. falciparum luciferase reporter growth, 96 h | Potency, µM (doses to about 28.7 µM), for the others: at the top dose activity change, negative = inhibition, most hits filed as inhibitors | 320,000 tested, 6.9% active | AID 504834, 2011; further: potency means the concentration at half of the fitted maximal effect; on the % scale 0 is the no-effect control and ±100 the full control effect
#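 Two parasite generations (96 h, 37 C, 5% CO2) of compound exposure in infected erythrocytes (0.05% parasitemia, 2% hematocrit). Luciferase-reporter P. falciparum; decreased luminescence indicates inhibited growth, aimed at apicoplast-acting delayed death.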
# AMA1-RON2 inh – qHTS for Inhibitors of AMA1-RON; Towards Development of Antimalarial Drug Lead: Primary Screen; AlphaScreen AMA1-biotinylated RON2 peptide binding; 360,000 tested, 0.2% active; Potency, µM (doses to about 58.2 µM), for the others: top-dose activity change, negative = inhibition, usual class: inhibitors; Plasmodium falciparum AMA1 (3D7) - RON2 peptide interaction;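 further: potency means the concentration at half of the fitted maximal effect; 0% = vehicle wells and -100% = peptide control; nearly all actives have a fitted effect of over 45% in size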
#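 AMA1 (3D7) with his tag at 25 nM final met compounds first, then biotinylated RON2 peptide at 25 nM; detection used donor plus acceptor beads, 10 µg/mL apiece, read by AlphaScreen after 30 min at room temperature.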
# Starred values were filed as active, the others as inactive; ? = inconclusive; · = no result shown; + = active, no number. Unless noted, the call rests on the fitted dose curve; in most records, active means well fitted curve in the direction sought with a large enough effect; inconclusive means small, poorly fitted or top-dose-only effect, or another doubt; inactive means no such curve, though single readings can be large; an effect the other way counts as inactive or inconclusive.
SMILES,Shiga inhibitor,Cycloheximide cs,HCV inh,Pf growth 48h,Pf growth 96h,AMA1-RON2 inh
CC(=O)c1cccc(NC(=O)c2cc(-c3ccc(F)cc3)on2)c1,-5,-1,-28%,136%,?,21%
Cc1cc2nn(-c3cccc4ccccc34)nc2cc1NC(=O)c1cccs1,13,11,?,·,7.4µM*,18%
CCOC(=O)N/N=C\c1ccc(OC/C=C/c2ccccc2)cc1,18,12,3%,?,?,1%
Brc1ccc(Cn2c(-c3ccc(Br)o3)nc3ccccc32)o1,22,18*,-19%,?,?,?
CCc1ccccc1NC(=O)CCCSc1nc2ccccc2s1,13,12*,-20%,-5%,-3%,6%
O=C(NC1CCCCC1)c1cc(N2C(=O)CCC2=O)ccc1Cl,19,-6,1%,27%,?,6%
CSc1nc(N2CCOCC2)c2c3c(sc2n1)CCC3,-7,-2,11µM*,?,15%,0%
Fc1cccc(Cl)c1CSc1ccc2nnc(-c3ccccn3)n2n1,-27,-3,-26%,-8%,-19%,-7%
COc1ccc(CC(NC(C)=O)C(=O)NC2CCN(C(=O)Nc3ccccc3Cl)CC2)cc1OC (stereo unspecified),-52,-2,12%,·,83%,-5%
COP(=O)(OC)OC(C(=O)c1ccccc1)c1ccccc1 (stereo unspecified),·,·,·,·,·,0%
Fc1ccc(Nc2ncnc3sc4c(c23)CCC4)cc1,-5,-1,3.2µM*,1%,73%,9%
Cc1ccc(CNc2nc(C)c(C(=O)N(C)C)s2)cc1,65*,28*,-16%,-47%,23%,-1%
c1coc(CNc2nc(-c3ccncc3)cs2)c1,72*,36*,-8%,89%,-7%,-7%
FC(F)Sc1ccc(-n2cc(-c3ccc(Cl)cc3)[n+]3c2CCC3)cc1,10,4,8%,0.74µM*,?,-4%
COc1ccccc1-c1nnc(NC(=O)C(C)C)s1,-1,17,-6%,41%,-13%,8%
CCCNC(=O)Cn1c(=O)/c(=C/c2ccc(-c3ccc([N+](=O)[O-])cc3)o2)s/c1=C\C(=O)C(C)(C)C,·,·,?,·,·,-6%
O=[N+]([O-])c1ccc(-c2ccc(/C=N/Nc3nc(NCc4ccccc4)nc(N4CCOCC4)n3)o2)cc1,37,9,?,1.5µM*,?,-14%
Cc1cccc(N(CC(=O)N/N=C/c2ccc(C(=O)O)cc2)S(=O)(=O)c2ccccc2)c1C,·,·,16%,·,·,-8%
Cc1nc2nc(-c3ccco3)nn2c(C)c1Cl,8,14*,-9%,54%,·,-12%
CC(=O)Nc1ccc(Oc2cncc(Cl)c2)nc1,-7,-1,-11%,10%,26%,2%
Cc1ccc(S(=O)(=O)Nc2ccc3c(c2)C(=O)c2ccccc2-3)cc1,·,·,·,·,·,0%
CC(=O)c1cccc(NC(=O)c2sc3nc4n(c(=O)c3c2C)CCCCC4)c1,-4,16,?,-1%,29%,2%
CC(=O)N1CCC(N(C(=O)Nc2ccc(C)c(C)c2)C2CCCC2)CC1,1,14*,3%,16%,·,?
O=C(N1CCOCC1)N1CCN(CC(O)COc2ccc3ccccc3c2)CC1 (stereo unspecified),-16,-1,-5%,3%,-8%,-3%
OC(Cn1cnnc1)c1ccccc1 (stereo unspecified),-5,1,-1%,·,27%,-26%
SMILES,Shiga inhibitor,Cycloheximide cs,HCV inh,Pf growth 48h,Pf growth 96h,AMA1-RON2 inh
N#Cc1ccc(OC(=O)C2CCN(C3=NS(=O)(=O)c4ccccc43)CC2)cc1,·,·,8%,-7%,-9%,3%
O=C(Nc1ccc2c(c1)CCC2)c1cccc(S(=O)(=O)N2CCN(c3ccccc3)CC2)c1,-2,-1,0.56µM*,·,?,15%
CCCCOc1ccc(C(=O)Nc2ccc(CN3CCOCC3)cc2)cc1,-4,2,10µM*,?,?,6%
COc1ccc(/C=N/NC(=O)c2cnccn2)cc1O,38*,65*,13%,90%,-13%,2%
COc1ccc(/C=C2\CCC(C3CCCC3)C2=O)c(OC)c1 (stereo unspecified),21,10,-20%,23%,11%,-13%
CCc1noc(C)c1C(=O)Nc1nnc(CC(C)C)s1,·,·,9%,-24%,3%,-3%
CCc1nc2ccc(C(=O)NCCOc3ccc(OC)cc3)cn2c1N(CC)Cc1ccc(OC)c(OC)c1,·,·,·,·,·,-19%
Cc1ccc(NC(=O)c2ccccc2O)cc1,+,34*,?,-7%,-89%,0%
Cc1ccc([C@H]2N[C@]3(CCCN(Cc4ccc(Br)cc4)C3=O)[C@H]3C(=O)N(Cc4ccccc4)C(=O)[C@@H]23)cc1,·,·,·,·,·,-12%
CC(C)c1ccc2nc3sc(C(=O)N4CCc5ccccc5C4)c(N)c3cc2c1,118,24*,10µM*,6%,68%,26%
CCOc1ccc(N(CC(=O)N2CCN(c3ccc(F)cc3)CC2)S(=O)(=O)c2c(C)noc2C)cc1,-4,-1,?,10µM*,?,-6%
COc1ccc(C(=O)OCC(=O)NC2CC2)cc1F,·,·,2%,·,·,8%
O=C1/C(=C/c2ccccc2)Nc2ccccc21,23,0,-22%,?,3.7µM*,16%
Cc1oc2c(cc(NS(=O)(=O)c3ccc4c5c(cccc35)C(=O)N4)c3ccccc32)c1C(=O)OC(C)C,23,3,?,?,-13%,-9%
CCOC(=O)C1(Cc2cccc(OC)c2)CCN(CCO)CC1,-7,-1,-14%,-1%,?,-5%
COc1cc(/C=N/N(C)c2ccccc2)ccc1O,88*,31*,?,305%,·,-20%
